Assay [1] is described as follows: qHTS assay to identify small molecule agonists of the hypoxia (HIF-1) signaling pathway - cell viability counter screen (AID 1224844; calls by dose curve; also: nearly all actives have a fitted effect of over 50% in size; also: potency is read from the fitted curve at half-maximal effect). In short, it runs like this: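 HRE-bla ME-180 cells in medium with 0.5% dialyzed FBS were preincubated 5 hrs at 37C, exposed to compounds for 17 hrs, then viability was read as CellTiter-Glo luminescence after 30 min at room temperature, in the reporter wells.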

A short description of assay [2]: qHTS assay to identify small molecule agonists of H2AX (AID 1224845; active = well fitted activation curve with a large enough effect in the signal ratio in the repeat runs, not every such curve was filed as active; the % refers to the signal ratio). Summed up: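 Wild-type CHO-K1 cells, plated overnight, exposed 3hr at 37C to 15 concentrations (0.76% DMSO final). Lysed, then HTRF anti-pH2AX (S139) cryptate and anti-H2AX-d2 antibodies, 24 hr room temperature; 665/620 nm emission read.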
(In general: In qHTS, concentration-response curves come from the screen itself.)

The nature of assay [3]: qHTS assay to identify small molecule agonists of the hypoxia (HIF-1) signaling pathway (AID 1224846; active = well fitted activation curve with a large enough effect in the signal ratio in the repeat runs, not every such curve was filed as active; the % refers to the signal ratio). In short, it runs like this:
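HRE-bla ME-180 cells (beta-lactamase reporter under hypoxia response element) were plated at 2,000 cells/well in medium with 0.5% dialyzed FBS, rested 5 hrs, then given compounds in DMSO for 17 hrs at 37C, 5% CO2. Reporter induction was read with CCF4-AM FRET substrate.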

Assay [4] in a line: qHTS assay to identify small molecule agonists of H2AX - cell viability counter screen (AID 1224847; calls by dose curve; also: nearly all actives have a fitted effect of over 30% in size; also: potency is read from the fitted curve at half-maximal effect). In short, it runs like this:
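Quantitative HTS viability measurement: CHO-K1 wild-type cells in serum (10% FBS) medium, short 3 hr drug exposure at 37C with 0.76% DMSO, CellTiter-Glo luminescent detection.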

Assay [5] in a line: qHTS RealTime-Glo MT Cell Viability Assay in HepG2 cells - 24 hour (AID 1224867). Also: nearly all actives have a fitted effect of over 50% in size. Also: potency is read from the fitted curve at half-maximal effect. In short, it runs like this:
(§1)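 Cells + NanoLuc/prosubstrate dispensed (600 cells/well) → 5 h at 37 C/5% CO2 → compounds in DMSO transferred → 40 h incubation at 37 C, luminescence read at 0, 8, 16, 24, 32, 40 h.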

Assay [6] can be described thus: A CellTox Green Cytotoxicity Assay to monitor cytotoxicity in HEK293 cells - 0 hour (AID 1224869). Also: nearly all actives have a fitted effect of over 50% in size. In short, it runs like this: (§2)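 HEK293 cells premixed with CellTox Green dye were seeded at 600 cells/well and left 5 h at 37 C/5% CO2 before pin transfer of 23 nL compound in DMSO. Fluorescence from dye bound to dead-cell DNA was read during 40 h treatment.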
The nature of assay [7]: qHTS RealTime-Glo MT Cell Viability Assay in HepG2 cells - 40 hour (AID 1224870). Also: nearly all actives have a fitted effect of over 50% in size. Also: potency is read from the fitted curve at half-maximal effect. Summed up:
(§3)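 HepG2 cells (600/well) mixed with RealTime-Glo MT reagent, settled 5 h at 37 C/5% CO2 before compound addition. Nonlytic NanoLuc luminescence from viable-cell prosubstrate reduction read repeatedly during 40 h treatment at 37 C.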

Assay [8] is described as follows: A CellTox Green Cytotoxicity Assay to monitor cytotoxicity in HEK293 cells - 40 hour (AID 1224871). Also: nearly all actives have a fitted effect of over 45% in size. Also: potency is read from the fitted curve at half-maximal effect. Summed up: as §2
Assay [9] is described as follows: qHTS RealTime-Glo MT Cell Viability Assay in HEK293 cells - 16 hour (AID 1224872). Also: nearly all actives have a fitted effect of over 50% in size. Also: potency is read from the fitted curve at half-maximal effect. In short, it runs like this:
(§4)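 Tox21 10K qHTS, HEK293, 600 cells/well, RealTime-Glo reagent co-dispensed with cells; 5 h preincubation, compound by pintool, 37 C, luminescence at 0–40 h.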

The nature of assay [10]: qHTS RealTime-Glo MT Cell Viability Assay in HepG2 cells - 8 hour (AID 1224873). Also: nearly all actives have a fitted effect of over 55% in size. Also: potency is read from the fitted curve at half-maximal effect. Summed up: as §3
Assay [11] in a line: A CellTox Green Cytotoxicity Assay to monitor cytotoxicity in HEK293 cells - 24 hour (AID 1224875). Also: nearly all actives have a fitted effect of over 45% in size. Also: potency is read from the fitted curve at half-maximal effect. Summed up:
as §2

Assay [12] can be described thus: A CellTox Green Cytotoxicity Assay to monitor cytotoxicity in HepG2 cells - 16 hour (AID 1224876). Also: nearly all actives have a fitted effect of over 45% in size. Also: potency is read from the fitted curve at half-maximal effect. Summed up: (§5)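 HepG2 cells were seeded together with the CellTox Green dye at 600 cells/well, left 5 h at 37 C/5% CO2, then given compounds in DMSO. Fluorescence from dye bound to dead-cell DNA was read repeatedly over 40 h of treatment at 37 C.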
Assay [13] is described as follows: qHTS RealTime-Glo MT Cell Viability Assay in HepG2 cells - 32 hour (AID 1224877). Also: nearly all actives have a fitted effect of over 55% in size. Also: potency is read from the fitted curve at half-maximal effect. Summed up: as §1
A short description of assay [14]: A CellTox Green Cytotoxicity Assay to monitor cytotoxicity in HepG2 cells - 24 hour (AID 1224878). Also: nearly all actives have a fitted effect of over 45% in size. In short, it runs like this:
as §5

The nature of assay [15]: A CellTox Green Cytotoxicity Assay to monitor cytotoxicity in HepG2 cells - 40 hour (AID 1224879). Also: nearly all actives have a fitted effect of over 40% in size. Also: potency is read from the fitted curve at half-maximal effect. Summed up: as §5
Assay [16] can be described thus: qHTS RealTime-Glo MT Cell Viability Assay in HEK293 cells - 0 hour (AID 1224880). In short, it runs like this:
(§6)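 HEK293 cells mixed with RealTime-Glo reagents (NanoLuc plus cell-permeant prosubstrate) at 600 cells/well, preincubated 5 h at 37 C/5% CO2, then given 23 nL compound in DMSO. Nonlytic luminescence from viable cells was read at 0, 8, 16, 24, 32 and 40 h.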

Assay [17] is described as follows: qHTS assay to identify small molecule antagonists of the estrogen related receptor (ERR) signaling pathway from Tox21 library (AID 1224848). Also: nearly all actives have a fitted effect of over 50% in size. Also: potency is read from the fitted curve at half-maximal effect. In short, it runs like this:
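ERR reporter cell line (from NTP) seeded 2,000 cells/well, rested 6 h at 37 C/5% CO2, then pin-dosed with compounds in DMSO. After 18 h at 37 C, ONE-Glo added; luminescence read after 30 min at room temperature.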

A short description of assay [18]: qHTS assay to identify small molecule agonists of the estrogen related receptor (ERR) signaling pathway from Tox21 library (AID 1224849; calls by dose curve; also: nearly all actives have a fitted effect of over 15% in size). The note with it: ERR reporter cell line, ONE-Glo luciferase, 18 h. Summed up:
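ERR reporter cell line (NTP) seeded, rested 6 h at 37 C/5% CO2, then pinned with Tox21 compounds in DMSO. After 18 h at 37 C, ONE-Glo luciferase luminescence was read following 30 min at room temperature.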

A short description of assay [19]: qHTS RealTime-Glo MT Cell Viability Assay in HEK293 cells - 32 hour (AID 1224868). Also: nearly all actives have a fitted effect of over 50% in size. Also: potency is read from the fitted curve at half-maximal effect. In short, it runs like this:
as §4

Assay [20] in a line: qHTS RealTime-Glo MT Cell Viability Assay in HEK293 cells - 40 hour (AID 1224874). Also: nearly all actives have a fitted effect of over 50% in size. Also: potency is read from the fitted curve at half-maximal effect. The note with it: RealTime-Glo luminescence; max response: active compounds read low. In short, it runs like this:
as §6

Values joined by “and” are separate entries in the source; they are usually repeats but may differ in a detail not shown here. Identical values can stand only once. Unmarked numbers belong to inactive results. Records with an inconclusive call do not appear. Active and inactive are the calls of the source. Unless noted, calls follow the shape of the dose curve; as a rule, active = well fitted curve in the direction sought with a large enough effect in the repeat runs; inconclusive = weak or mixed curves; inactive = no such curve, though single readings can be large; an effect the other way counts as inactive or inconclusive.
% is scaled to controls: 0 for no effect and ±100 for the full control effect.

With `COC(=O)Nc1nc2ccccc2[nH]1`, the Potency entry in assay [1], in assay [2], in assay [4], in assay [5], in assay [6] and in [7] was “inactive” throughout. For the same compound, the Potency result in assay [8], in assay [9], in assay [10], in assay [11], in assay [12] and in assay [13] was “inactive” in each case. Besides, the Potency entry in assay [14] and in [16] was “inactive” throughout. Further, the call in assay [3] was inactive. Besides, the Potency in assay [15] was 5.49 µM (active) and 11 µM (active).
On to `O=[N+]([O-])c1ccc(Cl)c([N+](=O)[O-])c1`, for which the Potency was 19.8 µM (active) and 13.8 µM (active) in assay [1]; 102 µM (active) in [4]; 24.7 µM (active) and 24.3 µM (active) in assay [17]; 35.2 µM (active) and 17.4 µM (active) in assay [5]; 9.92 µM (active) and 12.3 µM (active) in assay [19]; 35.2 µM (active) and 17.4 µM (active) in assay [7]. Further, the Potency is 14 µM (active) and 19.5 µM (active) in assay [8]; 11.1 µM (active) and 12.3 µM (active) in assay [9]; 24.9 µM (active) and 15.5 µM (active) in [10]; 9.92 µM (active) and 12.3 µM (active) in assay [20]; 39.5 µM (active) in [11]; 39.5 µM (active) and 54.9 µM (active) in assay [12]. The Potency is 35.2 µM (active) and 17.4 µM (active) in assay [13]; 39.5 µM (active) and 24.5 µM (active) in assay [15]. In addition, in assay [18] (at 92.4 µM (top of the series)), the activity change, positive = activation was -81.7% and -78.5%. Besides, the Potency result in assay [6] and in [16] was “inactive” in each case.
Turning to `C[N+](C)(C)CC(=O)[O-]`, the Potency entry in [1], in assay [2], in [4], in assay [5], in assay [19] and in assay [6] was “inactive” throughout. The Potency result in [7], in assay [8], in [9], in assay [11], in [12] and in assay [13] was “inactive” in each case. Besides, the Potency result in [14], in assay [15] and in assay [16] was “inactive” in each case. Moreover, the max response in assay [20] was 3.4% and 10.8%.
`CNC(=O)CSP(=S)(OC)OC`: the Potency result in assay [1], in [4], in [5], in [19], in assay [6] and in [8] was “inactive” each time. Also, the Potency entry in assay [9], in assay [10], in assay [11], in [12], in assay [13] and in assay [14] was “inactive” in each case. Also, the Potency result in assay [15] and in assay [16] was “inactive” each time. Also, the compound was called inactive in assay [3]. Also, the max response in assay [20] was -14.6% and -0.812%.
Regarding `c1ccc2c(c1)Nc1ccccc1S2`, the Potency result in [1], in [4], in assay [17], in assay [5], in [6] and in assay [8] was “inactive” each time. Moreover, the Potency entry in assay [10], in assay [11], in assay [12], in assay [13] and in assay [15] was “inactive” throughout. In addition, the outcome in assay [3] was inactive. The results for the activity change, positive = activation in [18] (at 42.5 µM (top of the series)) and in assay [18] (at 92.4 µM (top of the series)) were -0.479% and -21.3%, respectively. The Potency in assay [19] was 11 µM (active) and 13.4 µM (active); in [9], 6.92 µM (active) and 12 µM (active); in [20], 14.3 µM (active) and 13.4 µM (active).
